Test results from PMC11574364.

Assays:
Experiment in all cases: protein domain microarray probed with biotinylated miRNA; Domain array: 20 mM Tris-HCl pH 7.4, 200 mM KCl, 0.2 mM EDTA, 0.05% NP40, 2 ug/ul heparin, overnight 4 C. ORF array: PBS pH 7.0 with RNase inhibitor, 100 ng RNA; high values mean tight binding
Settings in all cases: ssRNA
HUR = HUR (Homo sapiens, UniProt Q15717)
PABPC4L = PABPC4L (Homo sapiens, UniProt P0CB38)
snRNP B2 = snRNP B2 (Homo sapiens, UniProt P08579)
YTHDC1 = YTHDC1 (Homo sapiens, UniProt Q96MU7)
snRNP A = snRNP A (Homo sapiens, UniProt P09012)
SLIRP = SLIRP (Homo sapiens, UniProt Q9GZT3)
SF3B6 = SF3B6 (Homo sapiens, UniProt Q9Y3B4)
SFRS9 = SFRS9 (Homo sapiens, UniProt Q13242)
Chain of SFRS9 (Q13242 whole entry): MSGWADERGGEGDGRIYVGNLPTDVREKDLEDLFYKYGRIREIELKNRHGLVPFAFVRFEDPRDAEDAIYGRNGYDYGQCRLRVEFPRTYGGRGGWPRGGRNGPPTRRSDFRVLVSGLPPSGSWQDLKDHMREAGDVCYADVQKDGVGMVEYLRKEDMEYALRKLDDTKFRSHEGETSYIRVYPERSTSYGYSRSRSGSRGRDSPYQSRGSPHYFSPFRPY

Chain of PABPC4L (P0CB38 whole entry): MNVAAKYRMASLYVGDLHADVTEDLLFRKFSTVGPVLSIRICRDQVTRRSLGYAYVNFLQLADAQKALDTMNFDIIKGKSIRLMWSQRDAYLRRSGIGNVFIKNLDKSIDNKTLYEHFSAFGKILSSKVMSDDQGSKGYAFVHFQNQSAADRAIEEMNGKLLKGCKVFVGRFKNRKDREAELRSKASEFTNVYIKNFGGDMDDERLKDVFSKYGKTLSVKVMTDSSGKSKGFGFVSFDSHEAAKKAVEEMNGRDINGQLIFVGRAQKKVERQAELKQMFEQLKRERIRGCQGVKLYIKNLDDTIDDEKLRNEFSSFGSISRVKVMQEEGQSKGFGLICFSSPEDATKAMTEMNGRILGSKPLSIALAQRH
Chain of SF3B6 (Q9Y3B4 whole entry): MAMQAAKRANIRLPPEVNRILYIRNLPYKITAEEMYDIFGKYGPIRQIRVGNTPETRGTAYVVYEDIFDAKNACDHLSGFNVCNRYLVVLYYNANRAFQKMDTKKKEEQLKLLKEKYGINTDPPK
Chain of snRNP B2 (P08579 whole entry): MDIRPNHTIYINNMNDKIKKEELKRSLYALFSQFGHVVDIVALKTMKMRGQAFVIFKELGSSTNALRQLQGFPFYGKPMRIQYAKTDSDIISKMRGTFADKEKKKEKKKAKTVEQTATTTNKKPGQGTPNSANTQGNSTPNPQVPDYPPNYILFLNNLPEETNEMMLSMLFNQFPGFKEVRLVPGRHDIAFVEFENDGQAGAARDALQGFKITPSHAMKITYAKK
Chain of snRNP A (P09012 whole entry): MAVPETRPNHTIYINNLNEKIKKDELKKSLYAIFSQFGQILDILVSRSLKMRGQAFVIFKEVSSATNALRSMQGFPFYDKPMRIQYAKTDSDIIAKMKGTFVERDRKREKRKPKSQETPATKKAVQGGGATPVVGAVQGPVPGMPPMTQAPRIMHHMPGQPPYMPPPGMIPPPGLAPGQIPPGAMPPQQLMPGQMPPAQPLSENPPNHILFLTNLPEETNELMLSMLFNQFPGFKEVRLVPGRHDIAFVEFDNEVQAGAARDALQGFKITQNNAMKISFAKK
Chain of HUR (Q15717 whole entry): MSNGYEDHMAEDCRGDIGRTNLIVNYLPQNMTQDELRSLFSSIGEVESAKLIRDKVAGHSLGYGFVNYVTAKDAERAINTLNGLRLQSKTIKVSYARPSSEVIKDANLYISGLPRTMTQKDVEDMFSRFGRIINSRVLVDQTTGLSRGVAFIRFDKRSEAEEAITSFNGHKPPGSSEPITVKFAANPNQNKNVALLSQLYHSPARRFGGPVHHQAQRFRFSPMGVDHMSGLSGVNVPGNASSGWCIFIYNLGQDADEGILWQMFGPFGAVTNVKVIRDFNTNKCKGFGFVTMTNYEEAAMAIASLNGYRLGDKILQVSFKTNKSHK

Sequence: UGAGGUAGUAGGUUGUGUGGUU
- binding signal (HUR): 1300 ± 85.7 fluorescence intensity
- binding signal (PABPC4L): 523 ± 82.5 fluorescence intensity
- binding signal (snRNP B2): 296 ± 33.8 fluorescence intensity
- binding signal (YTHDC1): 179 ± 8.44 fluorescence intensity
- binding signal (snRNP A): 236.6 ± 1.37 fluorescence intensity
- binding signal (SLIRP): 232 ± 20.1 fluorescence intensity
- binding signal (SF3B6): 282 ± 3.13 fluorescence intensity
- binding signal (SFRS9): 580 ± 35.6 fluorescence intensity

Sequence: UGAGGUAGUAGGUUGUAUAGUU
- binding signal (HUR): 477 ± 14 fluorescence intensity
- binding signal (PABPC4L): 129 ± 51.7 fluorescence intensity
- binding signal (snRNP B2): 43.98 ± 0.219 fluorescence intensity
- binding signal (YTHDC1): 25.3 ± 0.502 fluorescence intensity
- binding signal (snRNP A): 28 ± 0.686 fluorescence intensity
- binding signal (SLIRP): 32.41 ± 0.262 fluorescence intensity
- binding signal (SF3B6): 31.6 ± 1.95 fluorescence intensity
- binding signal (SFRS9): 37.9 ± 10.5 fluorescence intensity

Sequence: UAGCUUAUCAGACUGAUGUUGA
- binding signal (HUR): 219 ± 16.5 fluorescence intensity
- binding signal (snRNP B2): 24.4 ± 2.86 fluorescence intensity
- binding signal (snRNP A): 25.3 ± 14.1 fluorescence intensity
- binding signal (SLIRP): 24.4 ± 1.37 fluorescence intensity
- binding signal (SFRS9): 54.9 ± 6.63 fluorescence intensity

Sequence: UGAGGUAGUAGGUUGUAUGGUU
- binding signal (HUR): 1165 ± 9.92 fluorescence intensity
- binding signal (PABPC4L): 506 ± 42.2 fluorescence intensity
- binding signal (snRNP B2): 184 ± 4.53 fluorescence intensity
- binding signal (YTHDC1): 122.4 ± 0.332 fluorescence intensity
- binding signal (snRNP A): 372 ± 10.2 fluorescence intensity
- binding signal (SLIRP): 107 ± 4.07 fluorescence intensity
- binding signal (SF3B6): 136 ± 26.8 fluorescence intensity
- binding signal (SFRS9): 343 ± 5.06 fluorescence intensity

Sequence: AGAGGUAGUAGGUUGCAUAGUU
- binding signal (HUR): 1350 ± 50 fluorescence intensity
- binding signal (PABPC4L): 466 ± 20.9 fluorescence intensity
- binding signal (snRNP B2): 147 ± 5.66 fluorescence intensity
- binding signal (YTHDC1): 80.4 ± 1.63 fluorescence intensity
- binding signal (snRNP A): 342 ± 6.74 fluorescence intensity
- binding signal (SLIRP): 104 ± 2.51 fluorescence intensity
- binding signal (SF3B6): 117.8 ± 0.707 fluorescence intensity
- binding signal (SFRS9): 273 ± 31 fluorescence intensity

Sequence: CAGUGCAAUGAUGAAAGGGCAU
- binding signal (HUR): 652.6 ± 4.58 fluorescence intensity
- binding signal (PABPC4L): 380 ± 28.5 fluorescence intensity
- binding signal (snRNP B2): 164 ± 16.3 fluorescence intensity
- binding signal (YTHDC1): 64.9 ± 3.94 fluorescence intensity
- binding signal (snRNP A): 224 ± 14.6 fluorescence intensity
- binding signal (SLIRP): 55.4 ± 6.36 fluorescence intensity
- binding signal (SF3B6): 58.7 ± 1.9 fluorescence intensity
- binding signal (SFRS9): 370 ± 18.4 fluorescence intensity
